High-throughput results from PubChem.
Rows were chosen to be rich in hits. Some 3.1% of all compounds tested hit in one or more screens of this group.
MITF act = MITF TRPM1 promoter activation in melanoma cells | activation, % at 12.5 µM | SK-MEL-5 TRPM1-promoter luciferase, 24 h; % of positive control, neutral wells = 0 | AID 588334 | 0.75% of 300,000 active;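 active = mean activation of at least 80% with every replicate also reaching 80%; inconclusive = mean reaches 80% but some replicate falls short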
Rtt109 Vps75 = blocks Candida albicans Rtt109/Vps75 acetyltransferase activity; Q5AAJ8; purified Rtt109/Vps75, ThioGlo CoA-SH fluorescence, 4 h; inhibition, % at 34.9 µM; 0.16% of 330,000 active; AID 540336;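 active = inhibition of at least 50% in every replicate; inconclusive = best replicate reaches 50% inhibition but some replicates fall short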
Target sequence (Q5AAJ8 whole entry, looked up): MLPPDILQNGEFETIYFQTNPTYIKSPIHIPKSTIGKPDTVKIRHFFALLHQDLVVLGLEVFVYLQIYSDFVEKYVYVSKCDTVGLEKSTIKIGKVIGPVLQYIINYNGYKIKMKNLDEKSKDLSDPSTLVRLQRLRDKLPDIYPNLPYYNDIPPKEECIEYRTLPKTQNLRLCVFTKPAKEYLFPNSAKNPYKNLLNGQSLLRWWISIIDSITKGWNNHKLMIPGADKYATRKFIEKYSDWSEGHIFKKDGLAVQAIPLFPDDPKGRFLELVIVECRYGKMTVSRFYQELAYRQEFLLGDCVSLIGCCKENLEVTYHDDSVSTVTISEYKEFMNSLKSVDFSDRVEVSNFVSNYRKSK
esBAF inh = SWI/SNF esBAF complex inhibition; mouse ES cells, Bmi1-luciferase knock-in reporter, 24 h; 100% = twice the neutral-well signal; reporter increase, % at 12.5 µM; 2% of 350,000 active; in the data active = activation above about 40%; inconclusive = no clear call, values can overlap the other calls;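 also: a rise in the Bmi1 reporter signal indicates esBAF inhibition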
Wnt act = activates Wnt/beta-catenin signaling in a reporter cell assay; 1.2% of 300,000 active; activation, % at 9.35 µM; AID 743398; activator, plate reader; in the data active = activation above about 30%, passing the limit was not always enough; inconclusive = no clear call, values can overlap the other calls
Statin myotox sup = protects C2C12 myotubes from simvastatin toxicity; rescue of ATP level, % at 7.49 µM; AID 602340; 0.78% of 330,000 active; ATP luminescence, 48 h; scaled: DMSO 0, geranylgeraniol control 100;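 active = mean ATP rescue above about 67%, or every replicate alone reaching that limit, limit read from the data, passing the limit was not always enough; inconclusive = no clear call, values can overlap the other calls; inactive = mean under the limit and some replicate under it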;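 also: myotubes were challenged with 10 µM simvastatin during compound exposure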
Each line names hits and unclear results; the compound was inactive in the other large screens.

COCc1cc(=O)[nH]c(SCC(=O)Nc2ccccc2)n1	Statin myotox sup 102
O=C(O)c1ccc(-c2cccc(Cl)c2)o1	none (no result: Wnt act)
COc1ccc(S(=O)(=O)Nc2ccc3c(c2)CC(=O)N([C@@H](C)CO)C[C@@H](C)[C@H](CN(C)Cc2ccc(Cl)c(Cl)c2)O3)cc1	Statin myotox sup inconclusive (no result: MITF act, Rtt109 Vps75, Wnt act)
COc1ccc(-c2csc(N3CCC(C(N)=O)CC3)n2)cc1	esBAF inh 50
Cc1cc(C)nc(NC(=O)/C=C/c2ccc(Cl)cc2Cl)c1	MITF act 88, esBAF inh 66 (no result: Wnt act)
CC(=O)Nc1cccc(NC(=O)COc2ccccc2C)c1	none (no result: MITF act)
C[C@@H]1CN([C@H](C)CO)C(=O)c2cc(-c3ccc(C#N)cc3)cnc2O[C@@H]1CN(C)C(=O)Nc1ccc(F)cc1	none (no result: MITF act, Rtt109 Vps75, Wnt act)
Cc1cccc(Oc2nc3c(c(=O)n(C)c(=O)n3C)n2C)c1	none
O=C(N=Nc1c(O)n(Cc2ccccc2)c2ccccc12)c1cc2ccccc2cc1O	MITF act 89 (no result: esBAF inh, Statin myotox sup)
C(=C\c1ccccc1)/C=N/Nc1nc2ccccc2s1	MITF act 101, esBAF inh 66, Wnt act inconclusive
Cc1ccc(NC(=O)C(=O)NCCc2c[nH]c3ccccc23)cc1C	none (no result: esBAF inh, Statin myotox sup)
N#CCCN1CCN(C(=S)c2ccc(-c3ccc(Cl)c(Cl)c3)o2)CC1	esBAF inh 46 (no result: Wnt act)
O=C(Nc1cccc(Cl)c1)c1cnn2cccnc12	MITF act 89 (no result: Wnt act)
CCOC(=O)c1sc(NC(=O)C(C)(C)C)cc1C	esBAF inh 57.3 (no result: MITF act)
CN1C(=O)c2cc(NC(=O)c3cccc(F)c3)ccc2OC[C@@H]2O[C@@H](CC(=O)Nc3ccccc3)CC[C@H]21	none (no result: MITF act, Rtt109 Vps75, Wnt act)
CCN1C(=O)/C(=C/C=C2/Sc3ccccc3N2CCO)SC1=S	Wnt act 32.4
O=C(NCc1ccco1)Nc1ccc(Br)cc1Cl	MITF act 90.8, esBAF inh inconclusive (no result: Wnt act)
O=C(C[C@@H]1C[C@@H]2c3cc(NC(=O)C4CCC4)ccc3O[C@@H]2[C@@H](CO)O1)NCc1ccccn1	none (no result: MITF act, Rtt109 Vps75, Wnt act)
CCOc1ccc(N=C(/C(C(=O)C(=O)N2CCOCC2)=C(\O)c2ccccc2)c2ccccc2)cc1	MITF act 86.8, esBAF inh 67.6
O=C(C[C@H]1C[C@H]2c3cc(NS(=O)(=O)c4ccc(F)cc4)ccc3O[C@H]2[C@H](CO)O1)NCc1ccc(-c2ccccc2)cc1	none (no result: MITF act, Rtt109 Vps75, Wnt act)
Fc1cccc2sc(N3CCCC3)nc12	MITF act 86 (no result: esBAF inh, Statin myotox sup)
COc1ccc(N2C(=S)NC3N2C(=S)NC3(C)c2ccccc2)cc1 (configuration not stated)	Wnt act 65 (no result: esBAF inh, Statin myotox sup)
O=C(C[C@@H]1C[C@H]2c3cc(NC(=O)CC4CC4)ccc3O[C@H]2[C@H](CO)O1)NCc1cccc(F)c1	none (no result: MITF act, Rtt109 Vps75, Wnt act)
O=C(Nc1cccc(O)c1)c1noc2c1CCc1ccccc1-2	none (no result: Wnt act)
O=c1oc(CCCO)cc2ccc(C#Cc3cccnc3)cc12	none
C[C@H](CO)N1C[C@H](C)[C@@H](CN(C)C(=O)C2CC2)Oc2ncc(/C=C/c3ccccc3)cc2C1=O	none (no result: MITF act, Rtt109 Vps75, esBAF inh, Wnt act)
O=C(Nc1nc2c(s1)COc1ccccc1-2)c1cccs1	none (no result: MITF act)
O=C1c2ccccc2C(=O)N1CCC#Cc1ccc2cc(CCO)oc(=O)c2c1	none
CCc1ccc(CNCc2cccnc2)cc1	Statin myotox sup 113.8 (no result: Wnt act)
COc1ccc(-c2cc([C@H]3[C@H]4C=CC[C@@H](C)[C@@H]4C(=O)N3Cc3ccccc3)ccc2F)cc1	none
O=C(NCCc1ccccc1F)c1cccc2cccnc12	esBAF inh 66
COc1ccc(-c2nc3c(Br)c(N)c(Br)cc3o2)cc1	none (no result: esBAF inh, Statin myotox sup)
CN1c2ccc(C3=CCCCC3)cc2[C@H]2[C@H](CCN2C(=O)Cc2ccccn2)[C@@H]1CO	none (no result: MITF act, Rtt109 Vps75, Wnt act)
O=C(N/N=C/c1cn(-c2ccccc2)nc1-c1ccccc1)c1ccco1	esBAF inh 44 (no result: Wnt act)
Cn1c(-c2ccc3ccccc3n2)nc2cnccc21	esBAF inh 66 (no result: MITF act)
Cc1ccccc1-c1nnc(-c2ccccc2C)o1	Wnt act 47 (no result: esBAF inh, Statin myotox sup)
CCOC(=O)c1ccc(NC(=O)/C=C/c2cccs2)cc1	MITF act 88 (no result: esBAF inh, Statin myotox sup)
O=c1cc(-c2ccccc2F)oc2ccccc12	esBAF inh 58, Wnt act 47 (no result: MITF act)
CCc1ccc(NC(=O)c2noc3c2CCC3)cc1	esBAF inh 73 (no result: MITF act)
Clc1nc2ccccc2cc1/C=N/Nc1nc2ccccc2[nH]1	Wnt act 63 (no result: esBAF inh, Statin myotox sup)
CC(=O)c1c(C)[nH]c(C(=O)OCC(=O)C(C)(C)C)c1C	none (no result: esBAF inh, Statin myotox sup)
